# Results as given in the supplement of paper PMC11417369.
# Over roughly 25,000 sequences, “ln(normalized median fluorescence intensity)” has its median near 9.7; the highest 2% begin near 11. This is one part of a sample in which the highest values are shown more often than they occur.
# System: PfAP2-HC AP2 domain (GST-tagged)
# Assay: gcPBM binding intensity (ln(normalized median fluorescence intensity)); higher = stronger DNA binding
# Procedure, shortened: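 Probes on an Agilent 4 × 180k array were primer-extended, double-stranded and 36 bp long, taken from intergenic genomic regions, with negative controls added. GST-tagged P. falciparum DNA-binding domains from E. coli, about 25 μg on average, were applied to the array for 1 h in 1× PBS containing 1% milk, 0.2 mg/ml BSA, 0.5% salmon testes DNA and 0.03% Triton X-100. Binding intensity, obtained after Alexa488 anti-GST antibody detection and a 488 nm scan, is the highest Masliner-normalised natural-log median intensity across replicate spots of either probe orientation.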
row,Sequence,gcPBM binding intensity (ln)
1,CACAGACACGGACACACACACACACCCATATATATA [CACACA_site4354],11.3
2,TTGGATTTTCCATAATGTACACATAAAAGTGTTACA [XGTACX_site4544],9.4
3,AAATGTTCTTAAAAATGAATAATATATATATATATA [CACACA_negctrl_site796],9.41
4,TACTTTTTTCCTATTATGTTTCTTATTTTTATAAAT [XGTACX_negctrl_site561],9.78
5,ACAAAAAAAAAAAAAAAAAAAAAAAAAAAATAATAA [CACACA_negctrl_site1640],9.18
6,CATATAAAAAGACACACACACACATATATATATATA [CACACA_site940],10.8
7,ATTTTGTGTAGTGATGCATGTTATATATATATTTGA [TGCATGCA_site422],9.83
8,TACAAACAAACACATAGCAATATATGTTATCAAAAA [XGTACX_negctrl_site1],9.81
9,GTCATATTAATATGTACACACATATTTATATTTATA [CACACA_site6798],9.83
10,ATAGAATAAATTTTGTCATTTATTCCTTATATATAA [GTGCAC_negctrl_site227],9.56
11,GTAGAGCATAATAAAACACACACATACATACATATA [CACACA_site8217],10.4
12,AATAACCACAGACACACACACATATAAATATAAATA [CACACA_site7631],10.9
13,TAAATATAAAAATGCACACACACAAAAAAAAAAAAA [CACACA_site895],11.4
14,AACAGACAGAAACACACACACATATATATATATATA [CACACA_site3394],10.8
15,AATACTAAAACCCATACACACACATATATATAGTAC [CACACA_site9041],11
16,AATATAAACAAACACACACACATATATATATATATT [CACACA_site5592],10.3
17,CTCCATATTAGACACACACACAAATGAAAAAAATAT [CACACA_site7420],10.2
18,TTAAATAAAATAAAAACATGCACACTTTATTTTTTT [TGCATGCA_site719],9.74
19,TAAAGAGTCATGTGGTGTACCTGCTTCACCACATAT [XGTACX_site1288],9.4
20,CATATATTTTGAAACACACACATATATAATATACAT [CACACA_site1158],10.4
21,TGTATGTTTATTTATCGTACATATATATATATATAT [XGTACX_site7315],10.1
22,CGCACACGCAGACACACACACACATATAAATAAATA [CACACA_site7101],10.8

row,Sequence,gcPBM binding intensity (ln)
1,AAATATTTATAGGTTTGTACTTATAAATAAAAAAAA [XGTACX_site7360],9.5
2,TTCTTTTCTTCTACATGTACAAATATTATATATATA [XGTACX_site2996],9.97
3,TATATATATAAATACACACACACACCCCAAAGCGTA [CACACA_site4211],10.6
4,ACATCAAGCAGACACACACACACACCCACCCACCGA [CACACA_site371],10.7
5,TTTATTTTGTTTTCTTGTACATAAATAATTACATAT [XGTACX_site4227],9.86
6,ATATATATGAATACATGTACGTATTTGTCTATGTAT [XGTACX_site8306],9.81
7,AAAAAACACAGACATACACACAAAAAGGTTATAAAT [CACACA_site4222],10.2
8,ATTAGTATTAGATGATGTACATTTATATTGAAATAT [XGTACX_site8537],9.63
9,AAATATAAAAAATATACACACATATAAAATCTATAT [CACACA_site7406],9.91
10,AATACACCCAGACACACACACAAAAAAAAAAAAAAA [CACACA_site513],10.1
11,AGAGATATAAGAAAAGCACACACACCCAAAAAAAAA [CACACA_site8917],10.5
12,TATTTGTAAAAATTGTGTACTTAGAAAATTCCAAAA [XGTACX_site6007],9.22
13,AAAAAAAATACATACACACACACACGCACATATATA [CACACA_site7645],11.7
14,AAAAAAAAAAAAAAAACACACATATCTGTATTTATA [CACACA_site5760],9.75
15,TATATTTAAGTACATAAATAAGCCCATTTACATACA [CACACA_negctrl_site1224],9.37
16,TTTTTTCTTTTTATGTGTACTTATTTTATTTAATAA [XGTACX_site1080],9.76
17,ATATTGTAAGTAAAATGTAATAAATATAATAAAATA [CACACA_negctrl_site697],9.76
18,ATAAAAATGGTGTTAACACACACATATATATATATA [CACACA_site8089],9.83
19,AAAAATTAAATAAATTTACACACTAATAATTACATA [CACACA_site8260],9.63
20,AAAAAAAAAAAAAACACACACACAAATACAAATGGT [CACACA_site1721],10.5
21,AAGCATTTTTTTTAAAGCCTGTTCATCATCCTTACC [CACACA_negctrl_site129],9.44
22,AAGAAATATTTATACACACACACAAACATATATATA [CACACA_site1912],10.5

row,Sequence,gcPBM binding intensity (ln)
1,AAAAAAAACAGACACACACACATAAATATATATAAA [CACACA_site148],10.4
2,TAAATACAGACATATACACACATATATATATATATA [CACACA_site4382],9.75
3,TTATAAATGAATAAATGTACAAAATATATATATATA [XGTACX_site8829],9.66
4,CACACCCACAGACACACACACACATATATAATATAT [CACACA_site594],11.4
5,ATATATTTATATTGTACACACATTTATGCATATATA [CACACA_site7502],9.96
6,AAAAAAAAAAAAAACACACACACACGCATACACATA [CACACA_site7364],10.7
7,ATTATAATATTGTTATGTACATAAAAATTATTGAAT [XGTACX_site4476],9.82
8,TTTTATTTCAATCCACAAGGGATAAAATAAAGTTTT [CACACA_negctrl_site699],9.3
9,ACTAAAAAAATAAACACACAGATTTATATAATATAT [CACACA_site4884],9.83
10,TGTATCCATATTTGTTCACACACACCCATATTTATA [CACACA_site9190],10.4
11,AAAAAAAAAAAACACACACACACAAATACATACACA [CACACA_site706],10.7
12,AAAAAAAAAAAAAGCACACACACATATGCGTATATA [CACACA_site953],10.3
13,CCAACAAAAATAAGCACACACAAATATACATACATA [CACACA_site3606],11.1
14,CACGCGCCCGGACACACACACACACCCATATATATA [CACACA_site5251],11.3
15,TATTTATGCACGCGTGCACACACATATGAAAAAAGG [CACACA_site9090],9.87
16,TAGAAGCATTGACACACACACATACATACACATACA [CACACA_site6802],11.2
17,ACCCATTTAACAAAATGTACATTATTATAATTACTT [XGTACX_site7105],9.72
18,AAAAAAAAAAAAAACACACACACACGCATACAAAAT [CACACA_site6794],10.6
19,ATAAATAAAAACACAAAACAAAACAAAACAAAACAA [CACACA_negctrl_site1257],9.61
20,ACCTAAAATAACTACACACACATAAAAAAAAAAAAA [CACACA_site2529],10.2
21,ACCATATAAATAAACACACACACACGGATATAAATA [CACACA_site7157],10.6
22,TTCACTAATAAATACGCACACATATACAGATATATA [CACACA_site4887],9.94

row,Sequence,gcPBM binding intensity (ln)
1,AAATATAAAAATAGCACACATATATACATATATATA [CACACA_site56],9.88
2,AGCACAGACGGACACACACACATATATATATATATA [CACACA_site4341],10.8
3,AAAATATAATATAATGCACACATAAAAAAAAAAAAA [CACACA_site7989],9.84
4,TATATATAAAAACACACACACACACCCTATAATTAT [CACACA_site4063],11.3
5,CATACACCCAGACACACACACATATATATATATATA [CACACA_site634],10.4
6,GATGTTGCAAAATTCTGTACATATAAATGTATACAT [XGTACX_site5009],9.64
7,AGAAAGAAAGAATACACACACACATATATAAATATC [CACACA_site7716],10.4
8,AATTTTTTTTTTTTTTTTTTTTATATATGTGTGTGT [XGTACX_negctrl_site129],11
9,GAAATATTTAGACACACACACAAACATATAAATATA [CACACA_site6980],11.1
10,TACATATATATATACACACATACATATATATACGCA [CACACA_site792],9.85
11,ATATTAATTATAACTTGTACGTAAAAGGAAAACAAT [XGTACX_site3269],9.76
12,CAAAAGGATATGCACACACACACACGGATATTTATA [CACACA_site7099],11.4
13,TAAAGAAAAAGAGAATGTACATGAGAAAAGTATACT [XGTACX_site7472],9.79
14,CATACACATAGACACACACACATATATACCTATATA [CACACA_site6644],10.8
15,CAAAAAAAATTATACACACACACACCGATATATATA [CACACA_site4719],11.1
16,TATTTCGTAATTTAATAATATACAAGAAATATATAT [XGTACX_negctrl_site143],9.4
17,GGCAACATTTGAAACACACACACATACAAACAAACA [CACACA_site3307],10.3
18,AAAAAAAAAAAAAAAACACACATATAGATTTATATA [CACACA_site7196],9.88
19,CTTATAATATTACGGGTGCTATAAATACATTATATT,9.72
20,AAAATTTATGGAAGGTGTACTGTTAATTATGTATAT [XGTACX_site6446],9.74
21,GACATATTCCCCCCCACACACACACCCACATACATA [CACACA_site2302],11.1
22,ATAAAAATATTACGCACACACAAACTTATTCATTAT [CACACA_site1969],10.2
